# Test results: the supplement of paper PMC8728848
# The sample as a whole holds a higher share of the strongest signals than the screen did.
# B1: HopZSSI-T (Helicobacter pylori), B5Z6D0 (protein)
# chain: MGSSHHHHHHSSGLVPRGSHMENLYFQGEDNGFFISAGYQIGEAAQMVKNTGELKKLSDTYENLSNLLTNFNNLNQAVTNASSPSEINAAIDNLKANTQGLTGEKTNSPAYQAVYLALNAAVGLWNVIAYNVQCGPGNSSQQSVTFEGQPGHNSSSINCNLTGYNNGVSGPLSIDNFKQLNQAYQVLQQALKQGVPVLNNTNQKIEVKVTTQTNGQSSKETTTTTTTNDAQTLLQEASKMIDVLTTNCPWVNHNPGQNGGAPWGLIRQECVSGFATEFSAVTSMIKNAQEIVTQAQSLNANQNNQNAPQDFNPYTSADRAFAQNMLNHAQAQAKILELADQMKKDLNTIPSQFITNYLAACRIDGTTPSQGVTNNTWGAGCAYVEETITALNNSLAHFGTQAEQIKQSELLARTILDFRGSLSTLNSTYNSITTTASNTPNSPFLKNLISQSTNPNNPGGLQAVYQVNQSAYSQLLSATQELGHNPFRRIGLISSQT
# Key:
# Assay in all cases: glycan array binding signal (z-score within array); higher = stronger binding
# Conditions in all cases: glycan notation: IUPAC condensed, linker removed
# [1] = target: GlcNAc(b1-3)Gal(b1-4)GlcNAc(b1-3)Gal(b1-4)GlcNAc(b1-2)Man(a1-3)[GlcNAc(b1-3)Gal(b1-4)GlcNAc(b1-3)Gal(b1-4)GlcNAc(b1-2)Man(a1-6)]Man(b1-4)GlcNAc(b1-4)GlcNAc
# Summary of the method: (§1)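 Arrays were curated from the Consortium for Functional Glycomics database, 3228 in total, and kept only where the protein sequence was available. Binding is expressed as a within-array Z-score. This score was averaged across arrays of the same protein sequence at different concentrations or buffers and across linkers, and negative values can be read as non-binding.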
# [2] = target: GlcNAc(b1-3)Gal(b1-4)GlcNAc(b1-3)Gal(b1-4)GlcNAc(b1-3)Gal(b1-4)GlcNAc(b1-2)Man(a1-3)[GlcNAc(b1-3)Gal(b1-4)GlcNAc(b1-3)Gal(b1-4)GlcNAc(b1-3)Gal(b1-4)GlcNAc(b1-2)Man(a1-6)]Man(b1-4)GlcNAc(b1-4)[Fuc(a1-6)]GlcNAc
# Summary of the method: as §1
# [3] = target: GlcNAc(b1-3)Gal(b1-4)GlcNAc(b1-3)Gal(b1-4)GlcNAc(b1-3)Gal(b1-4)GlcNAc(b1-2)[GlcNAc(b1-3)Gal(b1-4)GlcNAc(b1-3)Gal(b1-4)GlcNAc(b1-3)Gal(b1-4)GlcNAc(b1-6)]Man(a1-6)[GlcNAc(b1-3)Gal(b1-4)GlcNAc(b1-3)Gal(b1-4)GlcNAc(b1-3)Gal(b1-4)GlcNAc(b1-2)Man(a1-3)]Man(b1-4)GlcNAc(b1-4)[Fuc(a1-6)]GlcNAc
# Summary of the method: as §1
# [4] = target: GlcNAc(b1-4)GlcNAc(b1-4)GlcNAc(b1-4)GlcNAc(b1-4)GlcNAc(b1-4)GlcNAc
# Summary of the method: as §1
# [5] = target: GlcNAc6S(b1-3)Gal(b1-4)GlcNAc
# Summary of the method: as §1
# Kdn(a2-3)Gal(b1-4)GlcNAc = target: Kdn(a2-3)Gal(b1-4)GlcNAc
# Summary of the method: as §1
# [6] = target: Man(a1-2)Man(a1-6)[Man(a1-3)]Man(a1-6)[Man(a1-2)Man(a1-2)Man(a1-3)]Man
# Summary of the method: as §1
# [7] = target: Neu5Ac(a2-3)Gal(b1-3)GlcNAc(b1-2)Man(a1-3)[Neu5Ac(a2-3)Gal(b1-3)GlcNAc(b1-2)Man(a1-6)]Man(b1-4)GlcNAc(b1-4)GlcNAc
# Summary of the method: as §1
# [8] = target: Neu5Ac(a2-3)Gal(b1-3)[Fuc(a1-4)]GlcNAc(b1-3)Gal(b1-3)[Fuc(a1-4)]GlcNAc
# Summary of the method: as §1
# [9] = target: Neu5Ac(a2-3)Gal(b1-4)GlcNAc(b1-2)[Neu5Ac(a2-3)Gal(b1-4)GlcNAc(b1-6)]Man(a1-6)[Neu5Ac(a2-3)Gal(b1-4)GlcNAc(b1-2)Man(a1-3)][GlcNAc(b1-4)]Man(b1-4)GlcNAc(b1-4)GlcNAc
# Summary of the method: as §1
# [10] = target: Neu5Ac(a2-3)Gal(b1-4)GlcNAc(b1-3)Gal(b1-4)GlcNAc(b1-6)[Gal(b1-3)]GalNAc
# Summary of the method: as §1
# [11] = target: Neu5Ac(a2-3)[GalNAc(b1-4)]Gal(b1-4)GlcNAc(b1-3)GalNAc
# Summary of the method: as §1
# Neu5Ac(a2-6)Gal = target: Neu5Ac(a2-6)Gal
# Summary of the method: as §1
# [12] = target: Neu5Ac(a2-6)Gal(b1-3)GlcNAc(b1-3)[Gal(b1-4)GlcNAc(b1-6)]Gal(b1-4)Glc
# Summary of the method: as §1
# [13] = target: Neu5Ac(a2-6)Gal(b1-4)GlcNAc
# Summary of the method: as §1
# [14] = target: Neu5Ac(a2-6)Gal(b1-4)GlcNAc(b1-2)Man(a1-3)Man(b1-4)GlcNAc(b1-4)GlcNAc
# Summary of the method: as §1
# [15] = target: Neu5Ac(a2-6)Gal(b1-4)GlcNAc(b1-2)Man(a1-3)[Neu5Ac(a2-6)Gal(b1-4)GlcNAc(b1-2)Man(a1-6)]Man(b1-4)GlcNAc(b1-4)GlcNAc
# Summary of the method: as §1
# [16] = target: Neu5Ac(a2-6)Gal(b1-4)GlcNAc(b1-3)Gal(b1-4)GlcNAc(b1-3)Gal(b1-4)GlcNAc(b1-2)Man(a1-3)[Neu5Ac(a2-6)Gal(b1-4)GlcNAc(b1-3)Gal(b1-4)GlcNAc(b1-3)Gal(b1-4)GlcNAc(b1-2)Man(a1-6)]GalNAc
# Summary of the method: as §1
# [17] = target: Neu5Ac(a2-6)Gal(b1-4)GlcNAc(b1-3)GalNAc
# Summary of the method: as §1
# [18] = target: Neu5Ac(a2-6)Gal(b1-4)GlcNAc(b1-6)[Gal(b1-3)]GalNAc
# Summary of the method: as §1
# Neu5Ac(a2-6)GalNAc = target: Neu5Ac(a2-6)GalNAc
# Summary of the method: as §1
# [19] = target: Neu5Ac(a2-6)GlcNAc(b1-4)GlcNAc(b1-4)GlcNAc
# Summary of the method: as §1
# Neu5Ac(a2-8)Neu5Ac = target: Neu5Ac(a2-8)Neu5Ac
# Summary of the method: as §1
# [20] = target: Neu5Ac(a2-8)Neu5Ac(a2-3)Gal(b1-4)Glc
# Summary of the method: as §1
# [21] = target: Neu5Ac(a2-8)Neu5Gc(a2-3)Gal(b1-4)GlcNAc
# Summary of the method: as §1
# [22] = target: Neu5Gc(a2-3)Gal(b1-4)GlcNAc(b1-3)Gal(b1-4)GlcNAc(b1-2)Man(a1-3)[Neu5Gc(a2-3)Gal(b1-4)GlcNAc(b1-3)Gal(b1-4)GlcNAc(b1-2)Man(a1-6)]Man(b1-4)GlcNAc(b1-4)GlcNAc
# Summary of the method: as §1
# [23] = target: Neu5Gc(a2-8)Neu5Gc(a2-6)Gal(b1-4)GlcNAc
# Summary of the method: as §1
binder,measurement,setting,value
B1,glycan array binding signal (z-score),[1],1.48
same,glycan array binding signal (z-score),[2],1.5
same,glycan array binding signal (z-score),[3],1.12
same,glycan array binding signal (z-score),[4],-0.476
same,glycan array binding signal (z-score),[5],-0.089
same,glycan array binding signal (z-score),Kdn(a2-3)Gal(b1-4)GlcNAc,0.049
same,glycan array binding signal (z-score),[6],-0.645
same,glycan array binding signal (z-score),[7],-0.396
same,glycan array binding signal (z-score),[8],-0.391
same,glycan array binding signal (z-score),[9],0.342
same,glycan array binding signal (z-score),[10],0.966
same,glycan array binding signal (z-score),[11],0.891
same,glycan array binding signal (z-score),Neu5Ac(a2-6)Gal,0.007
same,glycan array binding signal (z-score),[12],-0.472
same,glycan array binding signal (z-score),[13],-0.343
same,glycan array binding signal (z-score),[14],-0.42
same,glycan array binding signal (z-score),[15],-0.19
same,glycan array binding signal (z-score),[16],0.709
same,glycan array binding signal (z-score),[17],0.356
same,glycan array binding signal (z-score),[18],3.23
same,glycan array binding signal (z-score),Neu5Ac(a2-6)GalNAc,2.01
same,glycan array binding signal (z-score),[19],-0.141
same,glycan array binding signal (z-score),Neu5Ac(a2-8)Neu5Ac,0.598
same,glycan array binding signal (z-score),[20],-0.031
same,glycan array binding signal (z-score),[21],-0.272
same,glycan array binding signal (z-score),[22],1.53
same,glycan array binding signal (z-score),[23],0.181
